The target of experiment [1] is Cellular tumor antigen p53 (Homo sapiens) (UniProt P04637). In words: TOX21_p53_BLA_p2_ratio: Tox21 HCT-116 p53 Agonism Beta-lactamase Assay, Ratio, Phase 2 (AID 2283592; active = hit-call score of the fitted dose curve at least 0.9, where 1 is the maximum). In outline:
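DMSO-normalized, positive-direction endpoint derived from the 460 nm/530 nm FRET ratio in HCT116 p53 beta-lactamase reporter cells exposed 16 h at 37C and loaded with CCF4-AM for 2 h.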

For experiment [2] the target is unchanged. In words: TOX21_p53_BLA_p3_ratio: Tox21 HCT-116 p53 Agonism Beta-lactamase Assay, Ratio, Phase 3 (AID 2283596; active = hit-call score of the fitted dose curve at least 0.9, where 1 is the maximum). In a few lines:
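Cells were seeded at 4000/well, rested 5 h at 37C, then dosed with DMSO compound solutions (217-fold dilution) for 16 h. CCF4-AM substrate was loaded for 2 h at room temperature, and the 460/530 nm emission ratio was fitted for gain of signal versus DMSO.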

For experiment [3] the target is unchanged. In words: TOX21_p53_BLA_p5_ratio: Tox21 HCT-116 p53 Agonism Beta-lactamase Assay, Ratio, Phase 5 (AID 2283599; active = hit-call score of the fitted dose curve at least 0.9, where 1 is the maximum). In a few lines: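 HCT-116 cells carrying a p53-inducible beta-lactamase reporter were seeded at 4000 cells/well and dosed after 5 h with compound in DMSO (217-fold dilution). After 16 h at 37C, CCF4-AM substrate was added for 2 h, and the 460/530 nm emission ratio was scored as gain-of-signal versus DMSO.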

The target is the same in experiment [4]. In words: TOX21_p53_BLA_p4_ratio: Tox21 HCT-116 p53 Agonism Beta-lactamase Assay, Ratio, Phase 4 (AID 2283601; active = hit-call score of the fitted dose curve at least 0.9, where 1 is the maximum). In a few lines:
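HCT116 cells carrying an inducible beta-lactamase reporter were plated at 4000 cells/well, rested 5 h, then exposed to compounds in DMSO (217-fold dilution) for 16 h at 37C. CCF4-AM substrate was loaded 2 h at room temperature; 460/530 nm emission ratio scored gain-of-signal versus DMSO.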

Experiment [5] can be described thus: TOX21_p53_BLA_p5_viability: Viability Assessment in the Tox21 HCT-116 p53 Agonism Beta-lactamase Assay, Phase 5 (AID 2283600; active = hit-call score of the fitted dose curve at least 0.9, where 1 is the maximum). In a few lines:
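Here cell health was gauged by ATP levels in wells holding 4000 cells, each treated 16 h with DMSO-delivered compounds at 217-fold dilution; reduced luminescence marked toxicity.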

Experiment [6] is described as follows: CCTE_Shafer_MEA_dev_firing_rate_mean: CCTE's Neural Network Formation Assay for Mean Firing Rate, Shafer Lab (AID 2284031). In a few lines:
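Extracellular spike frequency, AUC over DIV 5–12 recordings, in rat cortical neuron MEA cultures dosed from plating; loss direction vs DMSO.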

The nature of experiment [7]: CCTE_Shafer_MEA_dev_per_burst_spike_percent: CCTE's Neural Network Formation Assay for Percent of Spikes in a Burst, Shafer Lab (AID 2284032).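 Also: fitted as a decrease in burst spike percentage below DMSO baseline.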 In a few lines:
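Value is trapezoidal AUC over recordings on days 5, 7, 9 and 12 of the well-mean fraction of spikes falling in single-electrode bursts; rat cortical cultures exposed continuously from plating, treatment renewed DIV 5 and 9, fitted downward against DMSO.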

Experiment [8] in a line: CCTE_Shafer_MEA_dev_active_electrodes_number: CCTE's Neural Network Formation Assay for Number of Active Electrodes, Shafer Lab (AID 2284040; active = hit-call score of the fitted dose curve at least 0.9, where 1 is the maximum;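 also: potency for loss of active electrodes versus DMSO so lower counts are hits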). In outline: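 Developing rat cortical networks on MEAs, exposed DIV 0–12. Value is the AUC of active-electrode counts (≥5 spikes/min) from days 5, 7, 9, 12, relative to DMSO.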
The nature of experiment [9]: CCTE_Shafer_MEA_dev_burst_rate: CCTE's Neural Network Formation Assay for Burst Rate, Shafer Lab (AID 2284042). In outline:
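Primary rat cortical neurons on PEI-coated 48-well MEA plates (laminin added with cells at plating) (16 electrodes/well), exposed from plating to day 12, dosing renewed at DIV 5 and 9. Burst rate averaged over active electrodes, recorded DIV 5, 7, 9, 12, summarized as AUC; loss versus DMSO.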

Experiment [10] can be described thus: CCTE_Shafer_MEA_dev_per_burst_interspike_interval: CCTE's Neural Network Formation Assay for Burst Interspike Interval, Shafer Lab (AID 2284044). In outline:
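Spontaneous activity of maturing rat cortical networks is recorded on DIV 5, 7, 9 and 12 under chronic compound exposure beginning at plating. Endpoint: burst interspike interval well-mean, collapsed into trapezoidal AUC and fitted in the negative direction relative to DMSO.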

A short description of experiment [11]: CCTE_Shafer_MEA_dev_burst_duration_mean: CCTE's Neural Network Formation Assay for Mean Burst Duration, Shafer Lab (AID 2284045). In outline: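 Network-formation assay in primary rat cortical neurons; treatment spans twelve days of development. Mean burst duration per well is integrated by trapezoidal AUC and fitted in the loss-of-signal direction against DMSO baseline.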

Experiment [12] is described as follows: CCTE_Shafer_MEA_dev_interburst_interval_mean: CCTE's Neural Network Formation Assay for Mean Interburst Interval, Shafer Lab (AID 2284046).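 Also: well-mean interburst interval of bursting electrodes as AUC over four recording days; curve fitted for decrease in interburst interval relative to DMSO.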 In a few lines: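 Recordings on days 5, 7, 9 and 12 give well-mean interburst interval across actively bursting electrodes, summarized as area under the curve. Cultures: rat cortical neurons, continuous exposure from day 0, compound renewed at feeds; decrease analyzed versus DMSO.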

Experiment [13] in a line: CCTE_Shafer_MEA_dev_inter_network_spike_interval_mean: CCTE's Neural Network Formation Assay for Mean Inter-network Spike Interval, Shafer Lab (AID 2284047). In outline:
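Primary rat cortical neurons on 16-electrode MEA wells, exposed from plating day 0 through DIV 12, compound renewed at DIV 5 and 9 media changes. Mean interval between network-spike peaks recorded DIV 5, 7, 9, 12; collapsed as trapezoidal AUC, fitted downward versus DMSO.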

Experiment [14] can be described thus: CCTE_Shafer_MEA_dev_network_spike_number: CCTE's Neural Network Formation Assay for Number of Network Spikes, Shafer Lab (AID 2284048).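 Also: synchronized bursts across electrodes counted on days 5 7 9 12 and integrated as AUC.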 In outline:
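Extracellular recordings from 16-electrode wells track network formation in rat cortical cultures under continuous treatment from plating. The endpoint is network spike number, expressed as AUC across DIV 5–12 relative to DMSO vehicle.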

A short description of experiment [15]: CCTE_Shafer_MEA_dev_network_spike_peak: CCTE's Neural Network Formation Assay for Mean Number of Electrodes in Network Spike, Shafer Lab (AID 2284049). In a few lines:
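Continuous 12-day exposure of rat cortical cultures, starting at plating, on MEA plates. Endpoint: electrodes participating in network-spike peaks, AUC across DIV 5–12, DMSO as negative control.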

The nature of experiment [16]: CCTE_Shafer_MEA_dev_spike_duration_mean: CCTE's Neural Network Formation Assay for Mean Spike Duration, Shafer Lab (AID 2284051).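 Also: mean network spike duration pooled as area under curve over DIV 5 to 12 recordings; potency for a decrease in mean network spike duration versus DMSO.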 In outline: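 Primary rat cortical neurons on 16-electrode MEA wells (PEI-coated, laminin in plating drop), exposed from plating through DIV 12 with compound renewed at DIV 5 and 9. Mean network-spike duration recorded DIV 5, 7, 9, 12; trapezoidal AUC across days, DMSO baseline.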

A short description of experiment [17]: CCTE_Shafer_MEA_dev_network_spike_duration_std: CCTE's Neural Network Formation Assay for Standard Deviation of Network Spike Duration, Shafer Lab (AID 2284052).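 Also: area under curve of spike duration SD across recording days 5 to 12; hits are decreases in network spike duration SD versus DMSO vehicle.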 In outline: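 Primary rat cortical neurons on PEI-coated 16-electrode MEA wells, exposed from plating day 0 through day 12 with compound renewed at DIV 5 and 9. Network spike duration SD recorded on days 5, 7, 9, 12, collapsed as trapezoidal AUC; loss-of-signal fit versus DMSO.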

The nature of experiment [18]: CCTE_Shafer_MEA_dev_per_network_spike_spike_number_mean: CCTE's Neural Network Formation Assay for Mean Number of Spikes in a Network Spike, Shafer Lab (AID 2284053). In outline: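 Primary rat cortical neurons on 48-well, 16-electrode MEA plates were exposed from plating to DIV 12, with dosing renewed on DIV 5 and 9. Spikes per network spike (0.05 s peak window) were recorded on DIV 5, 7, 9 and 12 and collapsed as trapezoidal AUC versus DMSO.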

A short description of experiment [19]: CCTE_Shafer_MEA_dev_per_network_spike_spike_percent: CCTE's Neural Network Formation Assay for Percent of Spikes in a Network Spike, Shafer Lab (AID 2284054). In outline: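 Developing networks of rat cortical neurons are dosed at day 0 and recorded extracellularly four times up to day 12. The endpoint is the area under the curve of percent spikes in network spikes, fitted in the negative direction relative to DMSO.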

Experiment [20] in a line: CCTE_Shafer_MEA_dev_LDH: CCTE's Lactate Dehydrogenase Assay for Cytotoxicity in the Neural Network Formation Assay, Shafer Lab (AID 2284068; active = hit-call score of the fitted dose curve at least 0.9, where 1 is the maximum;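 also: exposure for twelve days from plating with re-dosing on DIV 5 and 9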). In a few lines:
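Primary rat cortical neurons were plated on PEI/laminin MEA plates and exposed from day 0 for twelve days, with compound renewed at DIV 5 and 9. Cytotoxicity was determined by spectrophotometric LDH assay relative to DMSO.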

Experiment [21] can be described thus: CCTE_Shafer_MEA_dev_AB: CCTE's Alamar Blue Assay for Cytotoxicity in the Neural Network Formation Assay, Shafer Lab (AID 2284083; active = hit-call score of the fitted dose curve at least 0.9, where 1 is the maximum;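 also: twelve days of exposure from plating with re-dosing on DIV 5 and 9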). In outline:
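Primary rat cortical neurons on PEI-coated 48-well MEA plates, 1.5 x 10^5 cells/well in laminin drop; compound exposure from day 0 of plating for twelve days, renewed at medium changes on DIV 5 and 9. Viability read as resazurin reduction by fluorescence, relative to DMSO.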

Experiment [22] is described as follows: CCTE_Shafer_MEA_dev_mutual_information_norm: CCTE's Neural Network Formation Assay for Mutual Information Normalization, Shafer Lab (AID 2284091). In a few lines: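 Exposure of primary rat cortical neurons began at plating and ran to DIV 12, with full media and treatment renewal after DIV 5 and 9 recordings. Mutual information AUC (DIV 5–12) was analysed for loss versus DMSO.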

A short description of experiment [23]: CCTE_Shafer_MEA_dev_correlation_coefficient_mean: CCTE's Neural Network Formation Assay for Mean Correlation Coefficient, Shafer Lab (AID 2284093). In a few lines: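 Spontaneous activity recorded on days 5, 7, 9 and 12 post-plating; pairwise spike correlations are averaged across active electrodes and collapsed to an area-under-curve. Rat cortical cultures are dosed from plating through 12 days, with compound renewed at media changes.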

Experiment [24] is described as follows: CCTE_Mundy_HCI_Cortical_Synap_Neur_Matur_NeuriteSpotCountPerNeuriteLength: CCTE's Synaptogenesis and Neurite Maturation Assay in rat cortical cells for Neurite Spot Count per Neurite Length, Mundy Lab (AID 2284210). In outline: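 Neurite-associated synapse density (synaptophysin puncta per unit neurite length) is measured by fluorescence high-content imaging in rat cortical cultures treated from DIV 7 and fixed at DIV 12, with DMSO as negative control.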

The nature of experiment [25]: CCTE_Mundy_HCI_Cortical_NOG_NeuriteLength: CCTE's Neurite Outgrowth Assay in rat cortical cells for Neurite Length, Mundy Lab (AID 2284213). In outline: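 First, rat primary cortical cells were plated and, 2 h later, given test chemical as a 1/10 dilution. Finally, βIII-tubulin immunostaining enabled automated imaging of neurite length.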
Experiment [26] can be described thus: CCTE_Mundy_HCI_Cortical_Synap_Neur_Matur_NeuriteSpotCountPerNeuron: CCTE's Synaptogenesis and Neurite Maturation Assay in rat cortical cells for Neurite Spot Count per Neuron Count, Mundy Lab (AID 2284215). In a few lines: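 Developing rat cortical neurons, with glia suppressed by AraC, are exposed to chemicals from DIV 7 to DIV 12. Automated fluorescence imaging of MAP2-labelled neurites and synaptophysin puncta yields a count per neuron, normalised against DMSO wells.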

Experiment [27] in a line: CCTE_Mundy_HCI_Cortical_Synap_Neur_Matur_SynapseCount: CCTE's Synaptogenesis and Neurite Maturation Assay in rat cortical cells for Synapse Count, Mundy Lab (AID 2284218). In a few lines: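 Endpoint: synapses/neuron by HCI (synaptophysin puncta on MAP2-labelled neurites, Hoechst nuclei). Rat primary cortical cells, AraC DIV 5, dosed DIV 7, fixed DIV 12; DMSO negative control.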

A short description of experiment [28]: CCTE_Mundy_HCI_hN2_NOG_NeuriteCount: CCTE's Neurite Outgrowth Assay in human hN2 cells for Neurite Count, Mundy Lab (AID 2284219; active = hit-call score of the fitted dose curve at least 0.9, where 1 is the maximum). In outline:
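In this morphology assay, hNP1-derived neurons received test chemical 2 h post-plating and were fixed two days later in warm paraformaldehyde/sucrose containing Hoechst 33342. Neurites, labelled by rabbit anti-βIII-tubulin (1:800) and Alexa Fluor-488 (1:500), were counted automatically.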

Experiment [29] in a line: CCTE_Mundy_HCI_hN2_NOG_NeuriteLength: CCTE's Neurite Outgrowth Assay in human hN2 cells for Neurite Length, Mundy Lab (AID 2284220; active = hit-call score of the fitted dose curve at least 0.9, where 1 is the maximum). In outline:
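Using βIII-tubulin immunofluorescence and Hoechst nuclear counterstain, this component quantifies neurite length in hNP1-derived neurons.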

A short description of experiment [30]: CCTE_Mundy_HCI_hN2_NOG_NeuronCount: CCTE's Neurite Outgrowth Assay in human hN2 cells for Neuron Count, Mundy Lab (AID 2284221; active = hit-call score of the fitted dose curve at least 0.9, where 1 is the maximum). In a few lines:
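Read-out is the number of betaIII-tubulin-positive neurons imaged by automated high-content analysis, with DMSO as negative control.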

Experiment [31] is described as follows: CCTE_Mundy_HCI_Cortical_Synap_Neur_Matur_CellBodySpotCount: CCTE's Synaptogenesis and Neurite Maturation Assay in rat cortical cells for Cell Body Spot Count, Mundy Lab (AID 2284223). In a few lines: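 Chemicals were applied to AraC-treated rat primary cortical cells at DIV 7 and measured at DIV 12. Fixed cells were labelled for MAP2, synaptophysin and nuclei, and high-content imaging gave cell body synaptophysin spot counts per neuron relative to DMSO.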

A short description of experiment [32]: CCTE_Mundy_HCI_hNP1_Casp3_7: CCTE's Caspase-Glo 3/7 Assay in human neuroprogenitor cells for Apoptosis, Mundy Lab (AID 2284240). In a few lines:
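Neuroepithelial-lineage stem cells from WA09 embryonic cells were treated with chemicals after 40–44 h of culture. Twenty-four hours later, caspase-3/7 activation was detected luminescently after a 30 min room-temperature reagent step, with DMSO as baseline.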

SMILES strings stand for the structures. Inconclusive results are not listed. The source made the active and inactive calls. The calls were made as follows, unless noted: active = hit-call score of the fitted dose curve at least 0.9, where 1 is the maximum; inactive = score below 0.9.

Sequence of Cellular tumor antigen p53 (Homo sapiens) (P04637 whole entry, looked up): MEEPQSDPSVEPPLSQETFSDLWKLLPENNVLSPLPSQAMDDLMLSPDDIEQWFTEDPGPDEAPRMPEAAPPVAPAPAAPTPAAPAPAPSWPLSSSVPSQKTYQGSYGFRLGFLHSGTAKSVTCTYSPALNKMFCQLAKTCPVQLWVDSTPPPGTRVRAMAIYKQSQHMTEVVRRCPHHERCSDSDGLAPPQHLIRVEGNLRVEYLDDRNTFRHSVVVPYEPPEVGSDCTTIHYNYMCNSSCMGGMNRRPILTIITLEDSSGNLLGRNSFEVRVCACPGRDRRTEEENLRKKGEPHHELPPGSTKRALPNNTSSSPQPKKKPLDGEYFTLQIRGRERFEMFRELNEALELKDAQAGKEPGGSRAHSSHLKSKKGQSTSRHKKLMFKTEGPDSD

`CCS(=O)(=O)C(C)(C)S(=O)(=O)CC`: the outcome in experiment [1], in [2], in [3] and in experiment [4] was inactive.

The term AC50 denotes the midpoint of the concentration-response curve, whichever way the signal moves. Turning to `CN1C(=O)CN=C(c2ccccc2)c2cc(Cl)ccc21`, the outcome in experiment [1], in experiment [2], in experiment [3], in [5], in experiment [4] and in [6] was inactive. The result in experiment [9], in experiment [10], in experiment [11], in experiment [12], in experiment [13] and in experiment [14] was inactive. For the same compound, the compound was called inactive in experiment [15], in experiment [17], in experiment [18], in experiment [20], in experiment [21] and in experiment [22]. Also, the result in experiment [23], in experiment [24], in experiment [25], in experiment [26], in experiment [27] and in [28] was inactive. In addition, the compound was classed as inactive in experiment [29], in [30] and in [31]. For the same compound, the AC50 in experiment [7] was 3.62 µM (active); in experiment [8], 15 µM (active); in experiment [16] it was 3.06 µM (active); in [19], 15 µM (active); in [32], 23 µM (active).

The values above are taken from PubChem BioAssay (EPA / NIEHS).
